Source: PubChem BioAssay (NCATS)
Records with an inconclusive call do not appear. A number with no mark means an inactive call. Activity calls are given as the source filed them. Calls come from the whole dose curve; as a rule, active = well fitted cell-killing curve with a large enough effect; inconclusive = small, poorly fitted or top-dose-only effect, or effect the other way; inactive = no such curve, though single readings can be large or run the other way.

Experiment: Quantitative High-Throughput drug screen in 47 multiple myeloma cell lines against the NCATS MIPE library collection: KMS27_JCRB cell viability assay (AID 1918970); note: nearly all actives have a fitted effect of over 30% in size;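 for viability (% of DMSO): 100% = DMSO-only wells and 0% = media-only wells without cells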
Settings: KMS27 myeloma cells, CellTiter-Glo ATP viability, 48 h; viability (% of DMSO): at 45.8 µM (top of the series)
How it was run: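 Each line is seeded at 500 cells per well and treated with library compounds for 48 hours under 37 °C, 5% CO2. CellTiter-Glo is then added for 5 min at room temperature before median relative luminescence is recorded.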
Potency is the fitted concentration of half-maximal effect.

Row | SMILES | Potency | viability (% of DMSO)
1 | N#Cc1ccc(Oc2ccc3c(c2)COB3O)cc1 | 23.5 µM (active) | –
2 | CCNC(=O)c1noc(-c2cc(C(C)C)c(O)cc2O)c1-c1ccc(CN2CCOCC2)cc1 | – | 131%
3 | CC(C)=CCCC(C)=CCCC(C)=CCCC(C)=CCCC(C)=CCCC(C)=CCCC(C)=CCCC(C)=CCCC(C)=CCO | – | 132%
4 | CC(=O)OCC(=O)[C@@]12OC(C)(C)O[C@H]1C[C@H]1[C@@H]3C[C@H](F)C4=CC(=O)C=C[C@]4(C)[C@@]3(F)[C@@H](O)C[C@@]12C | – | 121%
5 | c1ccc(-c2oc3ncnc(NC[C@@H]4CCCO4)c3c2-c2ccccc2)cc1 | 4.69 µM (active) | –
6 | CCCCCOC(=O)Nc1nc(=O)n([C@@H]2O[C@H](C)[C@@H](O)C2O)cc1F (some centres undefined) | – | 95.1%
7 | Nc1[nH]nc2nnc(-c3c(-c4ccccc4)nn4ccccc34)cc12 | 1.87 µM (active) | –
8 | CC1(C)CC(=O)c2c(C(F)(F)F)nn(-c3ccc(C(N)=O)c(NC4CCC(O)CC4)c3)c2C1 (centres undefined) | – | 102%
9 | Cc1nc2c([nH]1)CCN(C(=O)c1ccc(NC(=O)c3ccccc3-c3ccccc3)cc1)c1ccccc1-2 | – | 86.3%
10 | CCN(CC)CCCCNc1nc2cc(Cl)c(Cl)cc2nc1-c1ccc(-c2cccs2)s1 | 8.33 µM (active) | –
11 | O=S(=O)(O)c1ccc2cc(N=Nc3cc(S(=O)(=O)O)c4cccnc4c3O)ccc2c1 | – | 104%
12 | CC1CCN(c2cc(N3CCN(C)CC3)ccc2NC(=O)c2cc(C#N)c[nH]2)CC1 | – | 136%
13 | Cc1cn([C@@H]2C[C@@H](O)[C@H](CO)O2)c(=O)[nH]c1=O | – | 122%
14 | Cc1cccc(-c2[nH]c(C(C)(C)C)nc2-c2ccc3c(c2)OCO3)n1 | 1.32 µM (active) | –
